Assay [1] can be described thus: reducers of endogenous Her2 protein level, primary screen, SKBR3 breast tumor cells, AlphaScreen, ATP viability (AID 461;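 active = Her2 level under about 52% in both replicate screens, with viability over 70% of control, limit read from the data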;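 as to Her2 level: lower value means less Her2 protein in the cells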;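 as to viability: percent of carrier control wells set as 100% viability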). To be noted: 18-24 h, measured here: SKBR3 viability, ATP luminescence, at 10 µM. (In general: Alpha assays give light when donor and acceptor beads are brought close together.)
The target of assay [2] is Receptor tyrosine-protein kinase erbB-2 (Homo sapiens) (UniProt P04626). The assay is described as above. Particulars: 18-24 h, at 10 µM, stronger effect = lower value.
Chain of Receptor tyrosine-protein kinase erbB-2 (Homo sapiens) (P04626 whole entry, looked up): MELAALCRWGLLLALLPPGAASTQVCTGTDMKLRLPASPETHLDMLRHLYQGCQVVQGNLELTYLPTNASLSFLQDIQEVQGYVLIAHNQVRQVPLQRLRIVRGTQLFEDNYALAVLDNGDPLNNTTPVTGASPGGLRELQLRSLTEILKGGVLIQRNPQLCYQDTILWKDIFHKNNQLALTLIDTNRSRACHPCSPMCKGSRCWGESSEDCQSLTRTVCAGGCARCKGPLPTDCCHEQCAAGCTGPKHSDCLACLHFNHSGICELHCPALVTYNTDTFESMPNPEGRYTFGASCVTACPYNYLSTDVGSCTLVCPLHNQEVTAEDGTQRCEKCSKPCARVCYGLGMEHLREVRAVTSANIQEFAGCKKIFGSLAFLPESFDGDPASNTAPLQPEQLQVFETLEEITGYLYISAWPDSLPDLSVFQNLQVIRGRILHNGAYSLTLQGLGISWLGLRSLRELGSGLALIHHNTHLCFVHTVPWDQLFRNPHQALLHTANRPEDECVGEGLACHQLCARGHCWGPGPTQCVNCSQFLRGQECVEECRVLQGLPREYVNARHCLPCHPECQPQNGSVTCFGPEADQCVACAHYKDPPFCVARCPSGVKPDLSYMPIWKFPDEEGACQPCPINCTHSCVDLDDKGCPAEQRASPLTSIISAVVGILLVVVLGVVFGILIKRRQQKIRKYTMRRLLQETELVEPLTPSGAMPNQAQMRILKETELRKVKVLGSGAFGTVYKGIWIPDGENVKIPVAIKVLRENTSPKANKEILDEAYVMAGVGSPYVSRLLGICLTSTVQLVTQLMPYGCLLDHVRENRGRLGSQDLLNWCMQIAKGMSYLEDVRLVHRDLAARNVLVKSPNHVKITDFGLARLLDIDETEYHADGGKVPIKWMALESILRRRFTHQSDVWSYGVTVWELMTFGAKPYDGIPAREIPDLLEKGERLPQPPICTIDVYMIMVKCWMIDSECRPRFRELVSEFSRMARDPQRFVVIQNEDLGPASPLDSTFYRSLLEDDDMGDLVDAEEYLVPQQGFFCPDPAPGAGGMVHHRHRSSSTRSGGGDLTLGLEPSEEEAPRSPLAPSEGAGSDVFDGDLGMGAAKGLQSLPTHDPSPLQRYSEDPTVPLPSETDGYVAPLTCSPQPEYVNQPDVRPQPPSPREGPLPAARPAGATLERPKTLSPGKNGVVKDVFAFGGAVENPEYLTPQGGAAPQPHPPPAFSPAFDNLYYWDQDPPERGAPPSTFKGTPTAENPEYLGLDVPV
Assay [3] in a line: SK-BR-3 cell growth inhibitors, pilot screen, 24 h, human (AID 572;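 active = viability at or below 10% of carrier control in both of two separate runs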;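 also: compound exposure lasted between 18 and 24 h rather than exactly 24 h; 100% = carrier-treated control wells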). Particulars: SK-BR-3 viability, CellTiter-Glo luminescence, at 10 µM, stronger effect = lower value. For orientation: In ATP-based viability assays light output follows the ATP content of the culture.
Assay [4] is described as follows: HUVEC growth inhibition – cell-based, human, primary screen (AID 575;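 active = viability at or below 30% in both replicate assays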;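 also: 100% = median of untreated cell wells with 0.1% DMSO on each plate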). Particulars: HUVEC proliferation, CellTiter-Glo luminescence, 72 h; at 10 µM; stronger effect = lower value.
Assay [5] is described as follows: growth inhibitors of H69AR lung tumor, primary screen, human, duplicate replicates (AID 580;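 active = viability at or under a set limit in both replicates, limit being median viability minus 3 SD, cut at about 48% in these data, passing the limit was not always enough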;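 also: 100% = mean luminescence of untreated wells and 0% = no signal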). To be noted: H69AR lung tumor cells viability, ATP luminescence, 72 h; at 10 µM; stronger effect = lower value.
Assay [6] can be described thus: reversal of MRP1-mediated doxorubicin resistance, pilot screen, H69AR cells, doxorubicin co-treatment (AID 601;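 active = viability loss from added drug above about 55%, and viability with drug at most 40%, in both replicates, limit read from the data, passing the limit was not always enough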). To be noted: CellTiter-Glo, 72 h, at 10 µM; for differential viability (reversal): stronger effect = higher value.
A short description of assay [7]: 384-well plate pilot, post-Golgi transport modulator project, inhibition of yeast transport mutant growth (AID 636; in the data active = inhibition above about 31%). To be noted: absorbance 615 nm, about 18 h, stronger effect = higher value.
Assay [8] is described as follows: growth suppression of yeast trafficking mutant, preliminary HTS, modulators of trafficking downstream of Golgi apparatus project, 1536-format plate, OD 615 nm (AID 637; in the data active = inhibition above about 30%). Particulars: yeast transport mutant growth, absorbance 615 nm, 18 h; stronger effect = higher value.
A short description of assay [9]: OD615 S. cerevisiae growth inhibition, permissive medium, pilot counter-assay, permissive growth control for S. cerevisiae lifespan shortening project (AID 705;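 active = growth inhibition above 25% in both replicates, a cutoff set 3 SD above the mean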). To be noted: OD615, 24 h, at 10 µM, stronger effect = higher value.
A short description of assay [10]: Restrictive medium S. cerevisiae growth inhibition, OD615, pilot screen of yeast lifespan reduction project, restrictive growth control (AID 706;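 active = growth inhibition above a set limit, 3 SD over mean compound inhibition, in both replicates, cut at about 43% in these data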;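 also: modified DeaD lifespan yeast strain shifted to restrictive glucose medium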). To be noted: OD615, 48 h, at 10 µM, stronger effect = higher value.
The nature of assay [11]: viability gain of MRP-1-high H69AR cells under doxorubicin, pilot screen, MRP-1 activator project, CellTiter-Glo, duplicate (AID 807;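 active = viability increase at or above a cutoff of the median across tested compounds plus 3 SD, cut at about 8.5% in these data, passing the limit was not always enough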;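 also: compound pretreatment 18-22 h then 72 h combined with doxorubicin; 0% = doxorubicin alone and 100% = vehicle without doxorubicin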). To be noted: H69AR viability with doxorubicin, CellTiter-Glo luminescence; at 10 µM; stronger effect = higher value.
Assay [12] is described as follows: growth suppression of beta-catenin knockout HCT116, pilot screen, human colon tumor cells (AID 823;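 active = cell viability at or below a set limit in both duplicate runs, the limit being the all-compound median minus 4 SD, cut at about 23% in these data, passing the limit was not always enough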;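 also: 0% = wells killed by 20 µM Hyamine and 100% = untreated DMSO cell wells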). To be noted: CellTiter-Glo, 60 h, at 10 µM, stronger effect = lower value.
Assay [13] in a line: growth suppression of PTEN-deleted HCT116, pilot screen, cell-based, HCT116 clonal line, CellTiter-Glo (AID 824;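 active = viability at or below 27.92% in each of two runs, the all-compound median minus 4 SD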;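 also: 0% = 20 µM Hyamine control and 100% = vehicle cell control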). To be noted: 60 h, at 10 µM, stronger effect = lower value.
Assay [14] is described as follows: inhibitors of the yeast RAM network, pilot screen, dse1pr::URA3 reporter, 5-FOA selection (AID 869;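 active = inhibition over a set limit, the all-compound mean plus 3 SD, in both replicate runs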;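 also: 0% = DMSO wells with no growth and 100% = 10 µM 1-NA-PP1 with full growth; RAM network block rescues cells from 5-FOA so hits raise OD615 growth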). Particulars: S. cerevisiae dse1pr::URA3 5-FOA growth, OD615, 2 d; at 10 µM; stronger effect = higher value; strain carries analog-sensitive mutant Cbk1 kinase.
Assay [15] can be described thus: RAM signaling pathway blockade in yeast – S. cerevisiae, Pdr1DBD-CYC8 efflux-inhibited sensitized strain, primary screen (AID 1298).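 Also: 0% = DMSO untreated cells without growth and 100% = 10 µM 1-NA-PP1 full growth; higher means more yeast growth rescued from 5-FOA killing.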 To be noted: S. cerevisiae cbk1-as DSE1-URA3 strain, 5-FOA growth OD615, 2 d; at 50 µM; stronger effect = higher value.
[16] abbreviates: H69AR cells + 2 uM doxorubicin, measured here: viability with 2 uM doxorubicin, stronger effect = lower value.
Setting [17] is: H69AR cells, compound alone cytotoxicity.

Records with an inconclusive call do not appear. Calls of active or inactive are those of the source.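 The calls were made as follows, unless noted: active = RAM network inhibition above 8.4% in each of two replicates, 3 SD over the compound average; inconclusive = above 8.4% inhibition in only one replicate; inactive = 8.4% inhibition or less in each replicate.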

As usually defined, the viability is a read-out of living cells in per cent, often relative to untreated cells. Broadly, the inhibition is the change of the read-out against control, counted positive when it falls. For `CCCNC(=O)CS(=O)(=O)Cc1nc(-c2cccc(OC)c2)oc1C`, the viability in assay [1] is 86%; in assay [3], 86% (inactive); in assay [4], 109% (inactive); in assay [5], 87.7% (inactive); in assay [6] (setting [16]), 91.7%; in assay [6] (setting [17]), 87.7%. For the same compound, the viability in assay [12] is 93.1% (inactive); in assay [13], 87% (inactive). Moreover, in [2], the Her2 level was 90.5% (inactive). The differential viability (reversal) in [6] (H69AR cells + 2 uM doxorubicin) is -3.96% (inactive). The inhibition in assay [7] was -0.53% (inactive); in [8], 8.2% (inactive); in [14], 0.365% (inactive). Further, the growth inhibition in assay [9] was 7.42% (inactive); in [10], -2.08% (inactive). The viability increase in assay [11] is -0.31% (inactive). The RAM network inhibition in assay [15] was -0.47% (inactive).

In the case of `CCN(CC)C(=O)COC(=O)c1ccc(O)cc1`, the viability in assay [1] was 90.5%; in [3], 90.5% (inactive); in assay [4], 103% (inactive); in assay [5], 91.2% (inactive); in [6] (setting [16]), 96.7%; in assay [6] (setting [17]), 91.2%. The viability in assay [12] was 95.6% (inactive); in [13] it was 101% (inactive). Besides, in [2], the Her2 level is 102% (inactive). The differential viability (reversal) in assay [6] (H69AR cells + 2 uM doxorubicin) is -5.45% (inactive). Also, the results for the inhibition in assay [7], in assay [8] and in [14] were 1.73% (inactive), -5.97% (inactive) and 1.32% (inactive), respectively. The figures for the growth inhibition in assay [9] and in assay [10] were -6.88% (inactive) and -17.4% (inactive), respectively. Besides, the viability increase in assay [11] was 0.25% (inactive). Also, in assay [15], the RAM network inhibition was -0.27% (inactive).

`CCOC(=O)N1CCC(c2cc(=O)n3[nH]c(C)c(-c4ccc(F)cc4)c3n2)CC1`: the viability was 67% in [1]; 67% (inactive) in assay [3]; 7% (active) in assay [4]; 21.3% (active) in assay [5]; 65.5% in [6] (setting [16]); 21.3% in assay [6] (setting [17]). In addition, the viability in assay [12] was 15.8% (active); in assay [13], 19.7% (active). The Her2 level in assay [2] was 80.5% (inactive). Moreover, the differential viability (reversal) in assay [6] (H69AR cells + 2 uM doxorubicin) is -44.2% (inactive). Also, the inhibition in assay [7] is 0.38% (inactive); in [8], -0.33% (inactive); in assay [14], 0.04% (inactive). In addition, the growth inhibition was 2.81% (inactive) in [9] and 9.87% (inactive) in assay [10]. In addition, the viability increase in assay [11] was 0.52% (inactive). The RAM network inhibition in assay [15] is 0.41% (inactive).

Turning to `COc1cccc(NC(=O)CSc2nnc(Cc3cccn3C)n2-c2ccc(F)cc2)c1`, the viability in assay [1] is 94.5%; in [3], 94.5% (inactive); in assay [4], 85.7% (inactive); in assay [5], 78.2% (inactive); in [6] (setting [16]), 86.2%; in [6] (setting [17]), 78.2%. Moreover, the viability is 88.9% (inactive) in [12] and 90.1% (inactive) in assay [13]. Moreover, the Her2 level in assay [2] was 115% (inactive). Moreover, the differential viability (reversal) in assay [6] (H69AR cells + 2 uM doxorubicin) is -8.06% (inactive). In addition, the inhibition in assay [7] is -7.73% (inactive); in [8] it was -8% (inactive); in assay [14], 1.09% (inactive). In addition, the growth inhibition was 0.385% (inactive) in assay [9] and 13.1% (inactive) in assay [10]. Further, the viability increase in [11] was -4.32% (inactive). Besides, in [15], the RAM network inhibition was 6.98% (inactive).

Consider `CC1CCCC(N2CCN(C(=O)c3ccc(F)cc3)CC2)C1` (stereo not given), for which the viability was 95% in assay [1]; 95% (inactive) in assay [3]; 75.4% (inactive) in [4]; 91.3% (inactive) in assay [5]; 89.6% in assay [6] (setting [16]); 91.3% in [6] (setting [17]). In addition, the viability in assay [12] was 101% (inactive); in assay [13] it was 98.5% (inactive). In addition, the Her2 level in [2] is 109% (inactive). Further, the differential viability (reversal) in assay [6] (H69AR cells + 2 uM doxorubicin) is 1.66% (inactive). The inhibition in assay [7] was 1.2% (inactive); in assay [8], 3.5% (inactive); in [14] it was 0.22% (inactive). Further, the figures for the growth inhibition in assay [9] and in assay [10] were -0.99% (inactive) and -4.36% (inactive), respectively. The viability increase in assay [11] was -0.74% (inactive). The RAM network inhibition in assay [15] is -0.84% (inactive).

Values taken from PubChem BioAssay.
